Measured values taken from PubChem BioAssay AID2314 (National Center for Advancing Translational Sciences (NCATS), 2010).
Where “and” joins values, the source holds several entries; their conditions need not be identical. Equal entries are not always repeated. The campaign covered roughly 300,000 compounds. About 37,000 (12%) were called active. The full list was thinned out, with actives kept by preference. Unmarked numbers belong to inactive results. Rule as the data show it: active = max response mostly above about 13% (no sharp cut-off); inactive = mostly below about 14%.

Test: Cycloheximide Counterscreen for Small Molecule Inhibitors of Shiga Toxin; also: read at 38.3 µM for the half of the compounds with a filed dose; 0% is about no effect
Settings: cell reporter, cycloheximide protein synthesis inhibition counterscreen; stronger effect = higher value

Row | Structure (SMILES) | max response
1 | COc1ccc(-n2cnnc2SCC(=O)Nc2cccc([N+](=O)[O-])c2)cc1 | -4.87%
2 | CCOC(=O)C1=C(CN2CCc3ccccc32)NC(=O)NC1c1ccc(Cl)cc1 (configuration not stated) | 15.3%
3 | Cc1cc(C)cc(Oc2c(C(F)(F)F)oc3cc(OCC(=O)O)ccc3c2=O)c1 | -1.36%
4 | Cc1ccc(/C(N)=N/OC(=O)COc2ccc(Cl)c(C)c2)cc1 | -3.46%
5 | O=C(COc1ccc([N+](=O)[O-])cc1)Nc1ccc(N2CCCC2)cc1 | -1.27%
6 | COc1ccc(C(C(=O)NC(C)(C)C)N(C(=O)Cn2nnc3ccccc32)c2ccc(C(C)=O)cc2)cc1O (configuration not stated) | 14.1% (active)
7 | Cc1ccc(S(=O)(=O)N2CCN(c3ccccc3)CC2)cc1C | -2.26%
8 | Cc1ccc(NC(=S)N(CCN(C)C)Cc2cccs2)cc1C | -3.5%
9 | O=C(NCC(c1cccs1)N1CCOCC1)c1cc(-c2ccccn2)nc2ccccc12 (configuration not stated) | -1.88%
10 | CCN(CC)CCCNC(=O)COc1ccc2oc3c(c2c1)CCCC3 | -5.99%
11 | COC(=O)c1cc(NC(=O)c2cccnc2)ccc1N1CCOCC1 | -2.96%
12 | CN(C)/C=C(/C(=O)c1ccc(Cl)cc1)S(=O)(=O)c1ccccc1 | 50.5% (active)
13 | CCOC(=O)Cc1csc(NC(=O)C(C)(C)C)n1 | 26.6% (active)
14 | CCOc1ccc2nc(Cl)c(C3CC(c4ccccc4)=NN3C(=O)c3cccs3)cc2c1 (configuration not stated) | -1.42%
15 | Cc1ccc(-n2c(C)cc(C(=O)CN3C(=O)C(=O)N(C4CCCC4)C3=O)c2C)cc1 | -1.52%
16 | O=C(NNC(=O)c1ccc(Cl)cc1Cl)c1cccs1 | 47.6% (active)
17 | Cc1c(C(=O)NCCN(C)C)oc2ccc(S(=O)(=O)N3CCCC3)cc12 | 2.66%
18 | Cc1nc2cc(C(F)(F)F)ccc2n1CCNc1nc(-c2cc(Cl)c(N)c(Cl)c2)cs1 | -1.25%
19 | COc1ccc(CCNC(=O)CCNS(=O)(=O)c2cc(Br)cnc2N)cc1OC | 13.2%
20 | COc1ccc(N2C(=O)C(CC(=O)Nc3ccccc3)N(Cc3ccc(OC)c(OC)c3)C2=O)cc1 (configuration not stated) | 14.6%
21 | COc1ccccc1C(=O)Nc1ccc(OCc2nnc3c4ccccc4c(C)nn23)cc1 | 1.98%
22 | CCCc1cc(=O)oc2cc(OCC(=O)Nc3ccc(CN4CCOCC4)cc3)c(Cl)cc12 | -3.2%
23 | CC(=O)CCC(=O)c1ccc2ccccc2c1 | 48.4% (active)
24 | NC(=S)Nc1c(Cl)cccc1Cl | 4.66%
25 | O=C(Nc1ccncc1)c1cc2ccccc2o1 | 22.3% (active)

Row | Structure (SMILES) | max response
26 | CCc1cc2c(N3CCN(c4nnc(CC)s4)CC3)ncnc2s1 | -4.57%
27 | COc1ccc(-n2nnnc2-c2nc3ccccc3s2)cc1 | 40.1% (active)
28 | O=C(COc1ccc(-n2cnnn2)cc1)Nc1ccccc1Cl | 9.71%
29 | COc1cc(C(=O)N2CCOCC2)cc(OC)c1OC | -5.91%
30 | O=C(N/N=C/c1cccc2cccnc12)[C@H]1C[C@@H]1c1ccccc1 | 8.61%
31 | Cc1ccc(CNC(=O)c2ccc(CS(=O)Cc3cccc(Cl)c3)o2)cc1 (configuration not stated) | 5.04%
32 | Cc1ccc2nc(-c3ccncc3)cc(C(=O)Nc3ccncc3)c2c1 | 6.6%
33 | Nc1nonc1-n1nnc(C(=O)N/N=C\c2ccncc2)c1CN1CCCCC1 | -1.14%
34 | CN(C)N1C(N)=C(C#N)C(c2ccc(Br)cc2)C2=C1CCCC2=O (configuration not stated) | 11.2%
35 | COc1ccc(/C=C/C(=O)c2ccc(NS(=O)(=O)c3ccc(C)cc3)cc2)cc1O | -1.98%
36 | COc1ccc(NS(=O)(=O)c2ccc(NC(=O)c3ccc(N(C)S(C)(=O)=O)cc3)cc2)cc1 | -6.86%
37 | COC(=O)c1ccccc1SC1CC(=O)N(c2cccc(C)c2)C1=O (configuration not stated) | -2.47%
38 | Cc1ccc(S(=O)(=O)N[C@@H](Cc2ccccc2)C(=O)N2CCC(C(=O)N[C@H](C(=O)O)C(C)O)CC2)cc1 (some centres not stated) | -0.605%
39 | CC(=O)c1cccc(OCc2cc(C(=O)NC(C)Cc3cccnc3)no2)c1 (configuration not stated) | 23% (active)
40 | Cc1ccc(-n2ncc3c2CC(C)(C)CC3NC(=O)Cc2c(C)noc2C)cc1 (configuration not stated) | 1.83%
41 | CCOC(=O)c1ccc(NC(=O)CCn2c(=O)oc3ccccc32)cc1 | 9.25%
42 | C[C@H](C(=O)CC(=O)OC(C)(C)C)[C@H](O)c1ccc(C(F)(F)F)cc1 | 1.49%
43 | COc1ccc(C(CC(=O)N2CCN(c3ccccc3)CC2)c2c(O)cc(OC)cc2OC)cc1 (configuration not stated) | -2.39% and 0.819%
44 | CC(C)N(Cc1ccccc1)C(=O)COC(=O)c1cnccn1 | -3.2%
45 | O=C(O)c1c(NC(=O)N2CCCC2)sc2c1CCCC2 | 25.7% (active)
46 | CC(C)n1c(COc2ccccc2)nc2ccccc21 | 2.4%
47 | C/C(=N/Nc1nc(-c2ccccc2)c(CC(=O)O)s1)c1ccccc1 | 35% (active)
48 | CC(Cc1cccs1)NCc1ccc(Cl)cc1 (configuration not stated) | 8.85%
49 | C=CCOc1ccccc1/C=N/NC(=O)Cc1ccccc1 | 9.84%
50 | CSc1ccccc1NC(=O)c1ccc2c(c1)CCN2S(C)(=O)=O | 43.6% (active)

Row | Structure (SMILES) | max response
51 | CCC(C)N1C(=S)SC(C)(C)C1N(O)C(=O)NC1CCCCC1 (configuration not stated) | -3%
52 | O=C(c1ccccc1)N1CCC(CC2CC(c3ccc(Cl)cc3)=NO2)(C(=O)NCC2CCCCC2)CC1 (configuration not stated) | -1.39%
53 | COc1ccc(CCn2c(-c3ccco3)nc3nc4ccccc4nc32)cc1OC | 7.86%
54 | CCN1C(=O)/C(=c2\s/c(=C3\Sc4ccccc4N3C)c(=O)n2C)N(C)C1=S | 22.3% (active)
55 | O=C(CN1CCN(c2ccc(Cl)cc2)CC1)c1ccccc1 | 5.7%
56 | Cc1cc2ccccn2c1C(=O)c1cccc(F)c1 | -1.02%
57 | CSc1ccc(C#N)cc1NC(=O)c1cccc(Cl)c1 | -1.93%
58 | O=C(CN1CCN(C(=O)C2CCCO2)CC1)Nc1c(Cl)cccc1Cl (configuration not stated) | -1.69%
59 | Brc1ccc(-c2csc(N/N=C/c3cccnc3)n2)cc1 | 19.4% (active)
60 | COC(=O)c1ccc(COC(=O)c2cnc(Cl)c(Cl)c2)cc1 | 34.6% (active)
61 | O=C(CN(c1ccccc1)S(=O)(=O)c1ccc(Cl)cc1)Nc1ccccc1C(=O)N1CCCC1 | -1.5%
62 | COC(=O)c1ccccc1NC(=O)CSc1nnnn1C | 3.16%
63 | Cc1ccc(C(=O)NC(=S)NCc2cccnc2)cc1 | 18.8%
64 | COc1ccc(C(=O)Nc2sc(C)c(C)c2CN2CCOCC2)cc1 | 80% (active)
65 | CC(=O)c1c(C)[nH]c(C(=O)OCC(=O)NCCC(C)C)c1C | -1.49%
66 | Cc1cccc(C)c1NC(=O)N1CC(C)OC(C)C1 (configuration not stated) | -0.915%
67 | COc1ccc(/C=N\NC(=O)c2sc(N)nc2C)cc1OC | 16.4% (active)
68 | O=C(CCCC(=O)N1CCN(c2cccc(Cl)c2)CC1)c1ccccc1 | 19.7% (active)
69 | O=C(Nc1cccn(Cc2ccccc2Cl)c1=O)NC1CCCCC1 | 10.8% (active)
70 | O=C(Nc1cnccn1)c1cccnc1 | -3.29%
71 | COc1ccc(C(=O)NCc2nnc(SCC(=O)Nc3cccc(OC)c3)o2)cc1 | -4.63%
72 | COc1ccc(/C=C/C(=O)Nc2cccnc2)cc1OC | 19.5% (active)
73 | O=C(c1ccc(Br)o1)N(c1ccccn1)C1CCCCC1 | 0.638%
74 | Cc1cc(N2CCN(c3ccc(F)cc3)CC2)n2ncnc2n1 | 1.63%
75 | COc1ccc(-n2c(-c3ccc(OC)c(OC)c3)n[nH]c2=S)cc1 | -1.61%

Row | Structure (SMILES) | max response
76 | CC(C(=O)Nc1ccc(O)c(C(=O)O)c1)N1C(=O)/C(=C/c2cccs2)SC1=S (configuration not stated) | -1.39%
77 | O=C(CNCc1ccc(F)cc1)Nc1ccccc1-c1ccccc1 | -4.19%
78 | COc1ccc(-c2nnc(SCc3cccnc3)o2)cc1 | 30.9% (active)
79 | O=C(Oc1cccc(O)c1)C1CCCCC1 | 1.32%
80 | CCCc1nnc(NC(=O)c2cc(OC)cc(OC)c2)s1 | 8.3%
81 | O=C(N/N=C\c1cc2c(cc1Cl)OCO2)c1ccc(Br)s1 | -4.62%
82 | c1ccc2sc(N3CCNCC3)nc2c1 | 11.7%
83 | Cc1cccc(NC(=O)c2cc(N3C(=O)CCC3=O)ccc2Cl)n1 | -1.19%
84 | CCN1CCN(CC(=O)Nc2sc3c(c2C#N)CCC3)CC1 | 1.34%
85 | Cc1cccc(N(C(=O)Cn2nnc(-c3ccc(C)o3)n2)C(C(=O)NC2CCCC2)c2ccncc2)c1 (configuration not stated) | 1.36%
86 | O=C(CSc1ccc(/C=N/NC(=O)c2cccc(F)c2)o1)Nc1ccccc1 | 47.1% (active)
87 | Cc1ccc(C(=O)NCCNC(=O)c2ccccc2)cc1 | 2.82%
88 | COc1ccc(OC)c(/C(C)=N\NC(=O)c2cc3cc(Cl)ccc3n2C)c1 | -5.13%
89 | CCOC(=O)c1cnc(-n2nc(C)cc2C)nc1NNc1cc(C)nc(-c2ccccc2)n1 | -1.88%
90 | CN1CCN(Cc2ccc(OC(F)(F)F)cc2)CC1 | -2.95%
91 | COc1ccc(COC(=O)N/N=C(\C)CC(=O)Nc2ccc(Cl)cc2)cc1 | 12.4%
92 | O=C(c1cccc(-n2cccc2)c1)N1CCN(S(=O)(=O)c2ccc(F)cc2)CC1 | 5.03%
93 | CCN(CC)c1ccc([N+](=O)[O-])c2cccnc12 | 0.792%
94 | COc1ccc(C(=O)NCC(=O)N/N=C/c2ccc([N+](=O)[O-])o2)cc1OC | 8.64%
95 | CC(CN1CCOCC1)OC(=O)c1ccc(Cl)cc1Cl (configuration not stated) | 20.3%
96 | COc1ccc(C[C@H](C(=O)O)N2C(=O)c3ccc(C(=O)O)cc3C2=O)cc1 | -3.3%
97 | Cc1ccccc1CN1CCNC(=O)C1CC(=O)NCCC1=CCCCC1 (configuration not stated) | -4.14%
